# Measurements reported in PubChem BioAssay (NCATS).
# Inconclusive results are not listed. The source made the active and inactive calls. Unless noted, calls follow the shape of the dose curve; as a rule, active = well fitted curve in the direction sought with a large enough effect; inconclusive = small, poorly fitted or top-dose-only effect, or another doubt; inactive = no such curve, though single readings can be large; an effect the other way counts as inactive or inconclusive.
# Tests used:
# [1] = biological target: Lysosomal acid glucosylceramidase (Homo sapiens) (UniProt P04062); experiment: Glucocerebrosidase-p2 (AID 348; in the data active = potency below about 10 µM; also: potency is read from the fitted curve at half-maximal effect); details: purified GBA, blue fluorogenic substrate, 40 min
# How it was run: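 Compounds titrated from 0.6 nM upwards against 0.2 nM enzyme in pH 5.9 citric acid/KH2PO4, taurocholate, tween-20; blue fluorogenic substrate 80 uM, 40 min room temperature, stopped and read Ex 365/Em 440 for AC50.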
# [2] = AP1 Signaling Pathway (AID 357; active = well fitted curve in either direction with a large enough effect, not every such curve was filed as active; also: % is scaled to controls: 0 for no effect and ±100 for the full control effect); details: ME-180 AP-1-bla reporter, EGF-induced, beta-lactamase ratio, 5 h; at 7.69 µM (top of the series) unless noted
# How it was run: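 Modulation of EGF-driven AP-1 transcription was assessed with a beta-lactamase reporter in ME-180 cells. Compound and EC50 EGF were co-incubated 5 hours at 37 °C before 2.5-hour CCF4 loading at room temperature and dual-emission reading.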
# [3] = biological target: Cytochrome P450 1A2 (Homo sapiens) (UniProt P05177); experiment: p450-cyp1a2 (AID 410; calls by dose curve; also: potency is read from the fitted curve at half-maximal effect); details: recombinant CYP1A2, luciferin-ME demethylation, luminescence; series mostly up to 57 µM
# How it was run: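 Inhibition was calculated relative to 57 uM furafylline (full inhibition). The reaction used human CYP1A2 at 20nM with Luciferin-ME at its Km, 100uM, driven by an NADPH-regenerating system for 60 min at room temperature.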
# [4] = NFAT Signaling Pathway (AID 444; active = well fitted curve in either direction with a large enough effect, not every such curve was filed as active;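 also: carbachol stimulus at about its EC50 of 1 µM final; % is scaled to controls: 0 for no effect and ±100 for the full control effect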); details: Jurkat NFAT-bla M1, carbachol, beta-lactamase ratio, 5 h; at 7.69 µM (top of the series) unless noted
# How it was run: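 Jurkat cells carrying an NFAT-driven β-lactamase reporter and co-transfected muscarinic M1 receptor were treated with compound plus carbachol (1 uM final, an EC50 level) for 5 h at 37 °C. CCF4 loading followed for 1 h at RT; 460/530 nm ratio gave %activity.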
# [5] = Stat Signaling Pathway (AID 446; active = well fitted curve in either direction with a large enough effect, not every such curve was filed as active;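 also: ME-180 cervical cancer cells given 40 pM IL-6 alongside compound; SIE-controlled beta-lactamase reporter measured as 460/530 nm FRET emission ratio; % is scaled to controls: 0 for no effect and ±100 for the full control effect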); details: ME-180 SIE beta-lactamase reporter, IL-6 stimulated, 5 h; at 7.69 µM (top of the series) unless noted
# How it was run: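 ME-180 SIE-bla cells; overnight plating; cpd + IL-6 40 pM, 5 h, 37 C; LiveBLAzer 2.5 h RT; 460/530 nm emission ratio. Normalized to 300 pM IL-6 and 125 nM JAK inhibitor controls.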
# [6] = biological target: Glucocorticoid receptor (Homo sapiens) (UniProt P04150); experiment: GR-GFP Redistribution (AID 450;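 active = compounds whose dose series gives a full or clear partial fitted curve of increased nuclear translocation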; also: potency is read from the fitted curve at half-maximal effect); details: U2OS GR-GFP nuclear translocation, laser cytometry, 2 h
# [7] = biological target: Glucocorticoid receptor (Homo sapiens) (UniProt P04150); experiment: GR-EFC Redistribution (AID 451; calls by dose curve; also: potency is read from the fitted curve at half-maximal effect); details: CHO-K1 GR-EFC translocation, beta-gal luminescence, 2 h
# How it was run: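 CHO-K1 cells stably expressing nuclear-localized β-gal enzyme acceptor and GR fused C-terminally to the enzyme donor fragment; ligand-driven nuclear translocation restores β-gal by complementation. Compounds titrated up to 46 uM final, 2 h at 37 °C; luminescence read.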
# [8] = biological target: Mitogen-activated protein kinase 10 (Mus musculus) (UniProt Q61831); experiment: JNK3 AlphaScreen Assay (AID 530; active = well fitted curve in either direction with a large enough effect, not every such curve was filed as active;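 also: kinase came from lysate of stimulated human HepG2 cells; signal reports phosphorylation of biotinylated GST-cJun 1-79 at Ser73 with 10 µM ATP; % is scaled to controls: 0 for no effect and ±100 for the full control effect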); details: JNK3 lysate, c-Jun phosphorylation; series mostly up to 57.1 µM
# How it was run: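 JNK3 came from HepG2 lysates pre-activated with IL-1beta and TNF-alpha and phosphorylated biotinylated GST-cJun (1-79) at 10 uM ATP, pH 7.6, room temperature. Compounds were titrated. AlphaScreen signal used anti-phospho-cJun (Ser73) antibody.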
# [9] = biological target: 3',5'-cyclic-AMP phosphodiesterase 4B (Homo sapiens) (UniProt Q07343); experiment: qHTS Assay for Inhibitors of PDE-IV (AID 607; active = well fitted activation curve with a large enough effect in the main read-out, with a control signal flat, not every such curve was filed as active; also: % of control where 0% means no effect); details: HEK293 ACTOne CNG channel cells, membrane potential fluorescence; series mostly up to 22.9 µM
# How it was run: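 ACTOne HEK293 cells carry a modified cAMP-gated CNG channel and express endogenous PDE4; plated 1000 cells/well, compounds up to 22.9 uM final. Membrane-potential dye fluorescence (ex 535/em 590) was read; parental cells received 10 uM forskolin + 100 uM RO 20-1724.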
# [10] = biological target: Cytochrome P450 3A4 (Homo sapiens) (UniProt P08684); experiment: qHTS Assay for Inhibitors and Substrates of Cytochrome P450 3A4 (AID 884); details: recombinant CYP3A4, Luciferin-PPXE luminescence; series mostly up to 57.1 µM; also: nearly all actives have a fitted effect of over 50% in size; also: potency is read from the fitted curve at half-maximal effect
# How it was run: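 20 nM human CYP3A4 with 25 uM Luciferin-PPXE (at KM) in 200 mM KPO4, preincubated 10 min with compound; NADPH regeneration started a 60 min RT reaction. Luciferin detected by luminescence, normalized to 57 uM ketoconazole as full inhibition.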
# [11] = biological target: Cytochrome P450 3A4 (Homo sapiens) (UniProt P08684); experiment: qHTS Assay for Activators of Cytochrome P450 3A4 (AID 885); details: recombinant CYP3A4, Luciferin-PPXE luminescence, 60 min; series mostly up to 57.1 µM; also: nearly all actives have a fitted effect of over 65% in size; also: potency is read from the fitted curve at half-maximal effect
# How it was run: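 20nM CYP3A4 + 25uM Luciferin-PPXE (=KM), 200mM KPO4; cpd 10 min RT; NADPH regen, 60 min RT; stop w/ detection buffer, 20 min; luminescence. Normalized to 57 uM ketoconazole.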
# [12] = qHTS Assay for Identification of Small Molecule Agonists for Hypoxia Response Element Signaling Pathway (AID 914; active = well fitted activation curve with a large enough effect in the signal ratio, with a control signal flat, not every such curve was filed as active; the % refers to the signal ratio; also: % of control where 0% means no effect); details: ME-180 (cervical carcinoma) HRE-bla reporter, beta-lactamase ratio, CoCl2, 17 h; activation: stronger effect = higher value
# How it was run: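 Positive modulation of EC50 CoCl2-induced hypoxia response element signaling is measured in ME-180 cells with a beta-lactamase reporter. Compounds are titrated, incubation runs 17 hours, and %Activity derives from the blue/green ratio.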
# [13] = qHTS Assay for Lipid Storage Modulators (AID 1519; calls by dose curve); details: Drosophila S3 cells, BODIPY lipid droplet/cell ratio, laser cytometry, cells loaded with oleic acid; for activity change, negative = inhibition: at 57.5 µM (top of the series)
# How it was run: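 Cells seeded at 5,000 per well were treated with compounds over a concentration series and loaded with oleic acid (400 uM, as added). Lipid droplet fluorescence (488 nm excitation, 500-530 nm channel) was read by laser-scanning cytometry and normalized to 20 uM Triacsin C.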
# [14] = biological target: Dual specificity protein kinase CLK4 (Homo sapiens) (UniProt Q9HAZ1); experiment: qHTS Assay for Inhibitors of CDC-like Kinase 4 (Kinase-Glo Assay) (AID 1770); details: recombinant Clk4, Kinase-Glo ATP depletion luminescence; series mostly up to 66.7 µM; also: nearly all actives have a fitted effect of over 65% in size; also: potency is read from the fitted curve at half-maximal effect
# How it was run: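 Substrate mix (RS peptide 100 uM, ATP 1 uM) dispensed, compound pinned in, then Clk4 added to 25 nM final. Incubated 4.5 h at RT; Kinase-Glo reagent added, luminescence read after 5 min.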
# [15] = biological target: Dual specificity protein kinase CLK4 (Homo sapiens) (UniProt Q9HAZ1); experiment: qHTS Assay for Inhibitors of CDC-like Kinase 4 (ADP-Glo Assay) (AID 1771); details: recombinant CLK4, ADP-Glo luminescence; series mostly up to 80 µM; also: nearly all actives have a fitted effect of over 70% in size; also: potency is read from the fitted curve at half-maximal effect
# How it was run: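 Kinase reaction: Clk4 at 25 nM, RS repeat peptide substrate at 100 uM, ATP at 1 uM, 1 hr, room temperature. Product ADP detected as luciferase signal via ADP-Glo.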
# [16] = biological target: Dual specificity protein kinase CLK4 (Homo sapiens) (UniProt Q9HAZ1); experiment: qHTS Assay for Inhibitors of CDC-like Kinase 4 (ADP-FP Assay) (AID 1795); details: Transcreener ADP fluorescence polarization; series mostly up to 50 µM;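 also: recombinant human CLK4 phosphorylating RS repeat peptide at 1 µM ATP; % is scaled to controls: 0 for no effect and ±100 for the full control effect; nearly all actives have a fitted effect of over 60% in size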
# How it was run: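 Clk4 6.25 nM; RS peptide 100 uM; ATP 1 uM; 25 mM Tris pH 7.5, 10 mM MgCl2; 1 h reaction. ADP detected via antibody/orange tracer FP displacement; TG003 positive control.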
# [17] = biological target: Ubiquitin carboxyl-terminal hydrolase 1 (Homo sapiens) (UniProt O94782); experiment: Inhibitors of USP1/UAF1: Pilot qHTS (AID 504865); details: purified USP1/UAF1, Ub-rhodamine cleavage fluorescence; series mostly up to 54.9 µM;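 also: rhodamine fluorescence freed from ubiquitin-rhodamine substrate followed over time; top concentration of the series differs between compounds; % is scaled to controls: 0 for no effect and ±100 for the full control effect; nearly all actives have a fitted effect of over 35% in size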
# How it was run: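 In 50mM HEPES pH 7.8 containing 0.5mM EDTA, 1mM TCEP, 0.1 mg/ml BSA and 0.01% Tween-20, 1nM USP1/UAF1 is exposed to compound for 15 min, then Ub-Rho (150nM final) is added and fluorescence is read over time.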
# [18] = Primary qHTS for small molecule stabilizers of the endoplasmic reticulum resident proteome: Secreted ER Calcium Modulated Protein (SERCaMP) assay (AID 1508630); details: SH-SY5Y GLuc-SERCaMP (Gaussia luciferase released on ER calcium loss) secretion, thapsigargin, luminescence; series mostly up to 38.4 µM; also: % is scaled to controls: 0 for no effect and ±100 for the full control effect
# How it was run: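 GLuc-SERCaMP-expressing SH-SY5Y cells, pretreated 16 h with compound, are challenged with thapsigargin to empty ER calcium stores; after 4 h, coelenterazine is added directly to the medium and luminescence is imaged.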
# [19] = measured here: cell count channel max response
# [20] = measured here: lipid channel max response
# Cytochrome P450 3A4 (Homo sapiens), sequence (P08684 whole entry, looked up): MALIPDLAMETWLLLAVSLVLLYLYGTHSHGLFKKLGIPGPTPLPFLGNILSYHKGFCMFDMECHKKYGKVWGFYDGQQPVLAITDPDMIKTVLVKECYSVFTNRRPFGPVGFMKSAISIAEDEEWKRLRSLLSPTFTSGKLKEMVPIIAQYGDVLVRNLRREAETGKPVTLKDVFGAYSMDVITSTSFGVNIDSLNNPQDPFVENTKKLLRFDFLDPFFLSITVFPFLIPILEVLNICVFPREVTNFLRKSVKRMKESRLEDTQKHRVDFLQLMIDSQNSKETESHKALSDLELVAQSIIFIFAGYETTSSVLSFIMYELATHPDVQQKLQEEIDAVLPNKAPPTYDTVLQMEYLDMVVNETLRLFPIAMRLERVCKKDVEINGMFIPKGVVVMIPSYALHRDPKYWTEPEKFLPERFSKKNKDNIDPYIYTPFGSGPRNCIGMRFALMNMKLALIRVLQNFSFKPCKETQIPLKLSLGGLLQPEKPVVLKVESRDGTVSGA
# Lysosomal acid glucosylceramidase (Homo sapiens), sequence (P04062 whole entry, looked up): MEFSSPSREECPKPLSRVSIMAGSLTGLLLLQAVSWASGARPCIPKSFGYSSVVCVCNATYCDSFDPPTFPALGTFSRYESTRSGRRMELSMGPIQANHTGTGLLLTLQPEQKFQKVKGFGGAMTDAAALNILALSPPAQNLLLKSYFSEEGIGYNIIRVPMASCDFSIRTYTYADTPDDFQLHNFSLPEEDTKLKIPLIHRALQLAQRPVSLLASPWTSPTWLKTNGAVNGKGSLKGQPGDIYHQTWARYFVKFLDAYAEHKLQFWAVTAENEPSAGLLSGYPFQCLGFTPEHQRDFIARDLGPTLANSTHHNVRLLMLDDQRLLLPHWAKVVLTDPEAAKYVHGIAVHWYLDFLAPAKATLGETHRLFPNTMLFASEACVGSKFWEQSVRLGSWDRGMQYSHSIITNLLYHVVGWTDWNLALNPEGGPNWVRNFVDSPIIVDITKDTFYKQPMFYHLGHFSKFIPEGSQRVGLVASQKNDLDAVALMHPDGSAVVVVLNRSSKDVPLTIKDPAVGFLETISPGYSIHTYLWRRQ
# Dual specificity protein kinase CLK4 (Homo sapiens), sequence (Q9HAZ1 whole entry, looked up): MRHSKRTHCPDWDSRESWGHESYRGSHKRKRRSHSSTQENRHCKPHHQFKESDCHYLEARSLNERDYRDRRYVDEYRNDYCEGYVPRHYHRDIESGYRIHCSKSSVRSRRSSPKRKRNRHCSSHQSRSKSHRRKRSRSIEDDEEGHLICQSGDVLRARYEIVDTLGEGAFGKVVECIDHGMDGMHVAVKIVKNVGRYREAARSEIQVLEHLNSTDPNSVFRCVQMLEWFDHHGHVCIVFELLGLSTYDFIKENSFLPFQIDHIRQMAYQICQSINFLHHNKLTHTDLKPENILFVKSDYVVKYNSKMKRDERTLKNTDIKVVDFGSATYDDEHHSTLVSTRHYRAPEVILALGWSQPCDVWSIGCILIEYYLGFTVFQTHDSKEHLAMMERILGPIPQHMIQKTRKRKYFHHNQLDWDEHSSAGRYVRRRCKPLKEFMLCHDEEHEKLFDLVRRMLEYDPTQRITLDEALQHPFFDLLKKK
# Glucocorticoid receptor (Homo sapiens), sequence (P04150 whole entry, looked up, the tested form may be a part): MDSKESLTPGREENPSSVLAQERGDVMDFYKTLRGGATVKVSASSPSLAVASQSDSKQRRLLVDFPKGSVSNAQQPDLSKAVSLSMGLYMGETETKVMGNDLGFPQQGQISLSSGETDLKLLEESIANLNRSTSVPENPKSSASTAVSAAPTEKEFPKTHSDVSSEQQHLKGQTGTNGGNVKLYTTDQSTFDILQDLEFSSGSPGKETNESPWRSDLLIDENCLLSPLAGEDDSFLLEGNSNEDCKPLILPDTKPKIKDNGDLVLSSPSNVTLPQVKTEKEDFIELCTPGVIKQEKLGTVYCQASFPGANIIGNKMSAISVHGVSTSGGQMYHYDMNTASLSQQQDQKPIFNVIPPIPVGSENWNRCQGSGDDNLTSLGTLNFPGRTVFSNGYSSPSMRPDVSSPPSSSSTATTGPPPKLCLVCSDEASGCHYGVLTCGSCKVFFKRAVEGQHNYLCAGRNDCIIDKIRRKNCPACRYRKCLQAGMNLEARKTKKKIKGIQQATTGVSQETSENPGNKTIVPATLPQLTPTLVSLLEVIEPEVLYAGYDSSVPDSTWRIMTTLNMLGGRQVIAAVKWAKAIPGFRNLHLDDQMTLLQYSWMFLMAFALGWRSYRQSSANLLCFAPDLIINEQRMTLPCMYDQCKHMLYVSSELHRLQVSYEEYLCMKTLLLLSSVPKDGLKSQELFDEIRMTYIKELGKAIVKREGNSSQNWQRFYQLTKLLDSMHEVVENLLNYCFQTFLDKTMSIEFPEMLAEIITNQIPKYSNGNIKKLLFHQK
# Cytochrome P450 1A2 (Homo sapiens), sequence (P05177 whole entry, looked up): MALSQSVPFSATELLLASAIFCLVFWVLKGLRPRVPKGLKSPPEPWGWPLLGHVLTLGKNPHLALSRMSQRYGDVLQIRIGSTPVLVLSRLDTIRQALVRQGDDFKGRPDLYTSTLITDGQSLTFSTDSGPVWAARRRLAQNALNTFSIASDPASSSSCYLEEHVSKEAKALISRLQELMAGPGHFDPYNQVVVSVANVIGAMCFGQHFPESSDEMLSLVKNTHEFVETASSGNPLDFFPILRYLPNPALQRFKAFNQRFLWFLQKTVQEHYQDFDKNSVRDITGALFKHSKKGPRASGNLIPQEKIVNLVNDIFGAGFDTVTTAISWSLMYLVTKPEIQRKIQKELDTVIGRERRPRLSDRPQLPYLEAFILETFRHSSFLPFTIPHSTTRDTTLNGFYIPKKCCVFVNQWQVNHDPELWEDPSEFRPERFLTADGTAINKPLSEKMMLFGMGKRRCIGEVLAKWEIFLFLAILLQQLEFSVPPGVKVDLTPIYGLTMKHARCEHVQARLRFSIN
# Ubiquitin carboxyl-terminal hydrolase 1 (Homo sapiens), sequence (O94782 whole entry, looked up): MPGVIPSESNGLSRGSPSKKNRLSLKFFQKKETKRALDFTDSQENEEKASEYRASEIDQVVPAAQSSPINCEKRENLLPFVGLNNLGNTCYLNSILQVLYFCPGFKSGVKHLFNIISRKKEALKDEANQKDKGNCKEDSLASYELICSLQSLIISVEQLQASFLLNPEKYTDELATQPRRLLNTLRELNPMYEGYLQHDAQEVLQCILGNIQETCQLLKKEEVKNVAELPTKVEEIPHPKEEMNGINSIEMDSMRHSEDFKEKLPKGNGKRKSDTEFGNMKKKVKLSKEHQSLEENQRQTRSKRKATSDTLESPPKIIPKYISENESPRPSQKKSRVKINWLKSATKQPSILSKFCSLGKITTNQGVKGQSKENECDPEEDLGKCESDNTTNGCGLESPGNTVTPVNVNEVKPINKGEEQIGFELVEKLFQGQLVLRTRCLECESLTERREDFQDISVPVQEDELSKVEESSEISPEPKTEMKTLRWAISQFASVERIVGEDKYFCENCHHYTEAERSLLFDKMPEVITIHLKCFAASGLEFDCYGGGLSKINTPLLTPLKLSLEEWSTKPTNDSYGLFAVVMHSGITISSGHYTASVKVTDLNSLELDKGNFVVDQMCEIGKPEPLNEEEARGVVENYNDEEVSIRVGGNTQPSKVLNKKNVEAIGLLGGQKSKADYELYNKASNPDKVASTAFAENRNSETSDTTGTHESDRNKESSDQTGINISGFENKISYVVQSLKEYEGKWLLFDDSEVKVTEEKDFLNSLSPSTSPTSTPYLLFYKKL
# 3',5'-cyclic-AMP phosphodiesterase 4B (Homo sapiens), sequence (Q07343 whole entry, looked up): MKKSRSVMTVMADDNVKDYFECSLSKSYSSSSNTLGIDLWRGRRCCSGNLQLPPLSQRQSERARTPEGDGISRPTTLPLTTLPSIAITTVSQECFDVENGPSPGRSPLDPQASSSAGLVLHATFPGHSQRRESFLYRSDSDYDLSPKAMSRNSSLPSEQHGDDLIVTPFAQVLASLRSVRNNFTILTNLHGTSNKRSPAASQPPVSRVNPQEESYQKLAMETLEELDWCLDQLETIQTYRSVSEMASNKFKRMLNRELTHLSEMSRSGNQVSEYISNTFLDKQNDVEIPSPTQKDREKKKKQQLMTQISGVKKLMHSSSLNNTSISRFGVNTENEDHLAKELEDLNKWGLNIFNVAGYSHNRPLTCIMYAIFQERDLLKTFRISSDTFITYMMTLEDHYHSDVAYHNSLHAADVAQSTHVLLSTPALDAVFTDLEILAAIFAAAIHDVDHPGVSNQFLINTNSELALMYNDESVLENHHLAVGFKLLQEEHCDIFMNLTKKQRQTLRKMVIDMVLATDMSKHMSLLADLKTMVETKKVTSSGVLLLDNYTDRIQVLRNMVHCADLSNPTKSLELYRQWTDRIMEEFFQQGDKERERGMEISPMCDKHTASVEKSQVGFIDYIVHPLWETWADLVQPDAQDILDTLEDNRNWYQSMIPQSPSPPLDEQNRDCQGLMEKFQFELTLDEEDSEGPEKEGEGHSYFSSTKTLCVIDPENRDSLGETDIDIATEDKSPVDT
SMILES,Potency [1],"activity change, negative = inhibition [2]",Potency [3],"activity change, negative = inhibition [4]","activity, negative = inhibition [5]",Potency [6],Potency [7],outcome [8],Potency [9],Potency [10],Potency [11],activation [12],"activity change, negative = inhibition [13]","max response [13, 19]","max response [13, 20]",Potency [14],Potency [15],Potency [16],Potency [17],Potency [18]
CNc1cc(-c2ccccc2C(F)(F)F)ncn1,> 11.4 µM (inactive),4.62% (inactive),15.8 µM (active),1.13% (inactive),7.97% (inactive),> 46 µM (inactive),> 46 µM (inactive),inactive,inactive,inactive,15.8 µM (active),17.1% (inactive),1.87% (inactive),21.4%,21.2%,inactive,inactive,inactive,inactive,inactive
COCCn1c(=O)c(-c2ccc(F)cc2)nc2cnc(N3CCOCC3)nc21,> 11.4 µM (inactive),-9.35% (inactive),5.01 µM (active),16.8% (inactive),-13.8% (inactive),> 9.22 µM (inactive),> 46 µM (inactive),inactive,inactive,,,,1.75% (inactive),15.7%,16.8%,inactive,inactive,inactive,inactive,inactive
COCCn1c(=O)c(-c2cccc(C#N)c2)nc2cnc(N(C)C)nc21,> 11.4 µM (inactive),-1.01% (inactive),2 µM (active),-2.05% (inactive),-10.5% (inactive),> 9.22 µM (inactive),> 46 µM (inactive),inactive,inactive,,,,3.6% (inactive),16.6%,17.9%,inactive,inactive,inactive,inactive,inactive
Cc1cnc(CNc2ccnc(-c3c(C)noc3C)n2)cn1,> 11.4 µM (inactive),1.51% (inactive),12.6 µM (active),10.3% (inactive),1.5% (inactive),> 46 µM (inactive),> 46 µM (inactive),inactive,inactive,,inactive,,7.48% (inactive),24.6%,37.5%,inactive,inactive,inactive,inactive,inactive
COCCNc1nc(-c2ccccc2OC)nc2ccccc12,> 2.29 µM (inactive),12.5% (inactive),0.794 µM (active),8.54% (inactive),7.08% (inactive),> 46 µM (inactive),> 46 µM (inactive),inactive,inactive,,inactive,,6.78% (inactive),15.3%,15.6%,inactive,inactive,inactive,inactive,inactive
Cn1cc(-c2nc3cnc(N4CCNCC4)nc3n(C)c2=O)c2ccccc21,> 11.4 µM (inactive),4.46% (inactive),15.8 µM (active),6.17% (inactive),25.8% (inactive),> 9.22 µM (inactive),> 46 µM (inactive),inactive,inactive,,inactive,,6.84% (inactive),11.6%,17.7%,inactive,inactive,inactive,inactive,inactive
COCCn1c(=O)cnc2cnc(Oc3ccc(OC)cc3)nc21,> 11.4 µM (inactive),-2.08% (inactive),5.01 µM (active),-2.59% (inactive),-5.99% (inactive),> 9.22 µM (inactive),> 46 µM (inactive),inactive,inactive,,inactive,,2.42% (inactive),12.6%,10.8%,inactive,inactive,inactive,inactive,inactive
CN(C)C(=O)c1ccc(-c2ccc3ncnc(N(C)C)c3c2)cc1,> 11.4 µM (inactive),-20.2% (inactive),20 µM (active),9.63% (inactive),-6.55% (inactive),> 46 µM (inactive),> 46 µM (inactive),inactive,inactive,,inactive,,4.12% (inactive),19.1%,22.2%,25.1 µM (active),28.2 µM (active),inactive,inactive,inactive
CC(=O)NCCNc1ncncc1-c1ccccc1C,> 11.4 µM (inactive),10.6% (inactive),25.1 µM (active),5.27% (inactive),8.22% (inactive),> 46 µM (inactive),> 46 µM (inactive),inactive,inactive,2.51 µM (active),inactive,,6.81% (inactive),17.2%,23%,inactive,inactive,inactive,inactive,inactive
COCCn1c(=O)c(-c2cccc(C#N)c2)nc2cnc(Oc3ccccc3)nc21,> 11.4 µM (inactive),-13% (inactive),15.8 µM (active),2.72% (inactive),-11.3% (inactive),> 9.22 µM (inactive),> 46 µM (inactive),inactive,inactive,,inactive,,-5.58% (inactive),-1.86%,-8.56%,inactive,inactive,inactive,inactive,inactive
COc1ccc(Oc2ncc3nc(C)c(=O)n(-c4ccccc4)c3n2)cc1,> 11.4 µM (inactive),-15.8% (inactive),7.94 µM (active),-10.3% (inactive),-5.69% (inactive),> 9.22 µM (inactive),> 46 µM (inactive),inactive,inactive,5.01 µM (active),inactive,,6.06% (inactive),10.7%,17.1%,inactive,inactive,inactive,inactive,inactive
